Compounds with a hit are over-represented: about 4% of the library has one in this group of screens.
TIM10 inh – growth inhibitors of TIM10 yeast strain; S. cerevisiae TIM10 strain growth, BacTiter-Glo luminescence, 24 h; inhibition, % at 10 µM; actives 1.4% (n = 330,000); AID 463195;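 active means inhibition of 40% or more at the single tested concentration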;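 further: wild-type TIM10 isogenic control strain grown at permissive 25 °C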
NLRP3 yeast inh – inhibitors of NALP3 inflammasome in yeast. Yeast reconstituted NLRP3/ASC/caspase-1, beta-gal luminescence, 24 h. inhibition, % at 10 µM. actives 0.39% (n = 330,000). AID 2825;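 active means inhibition of 50% or more; inactive means inhibition below 50%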
tim10-1 inh – growth inhibitors of tim10-1 mutant yeast | S. cerevisiae tim10-1 ts strain growth, BacTiter-Glo, 24 h | actives 2.2% (n = 330,000) | AID 463190 | inhibition, % at 20 µM;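 active means inhibition of at least 40%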;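 further: mutant grown at 25 °C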
NALP1 yeast inh – blocks the NALP1 inflammasome reconstituted in yeast | S. cerevisiae NALP1/ASC/caspase-1 growth, X-gal OD620, 72 h | inhibition, % at 10 µM | actives 0.61% (n = 280,000); in the data active means inhibition mostly above about 24%, no sharp cut-off; inactive means mostly below about 32%
tim23-1 inh – inhibits growth of tim23-1 mutant yeast; inhibition, % at 20 µM; S. cerevisiae tim23-1 growth, BacTiter-Glo luminescence, 24 h; actives 1.3% (n = 330,000);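 active means growth inhibition of the mutant yeast at or above 50%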;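 further: temperature-sensitive mutant grown at 25 °C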
tim10-1 confirm – tim10-1 yeast growth inhibition, confirmed; shares compounds with tim10-1 inh; actives 56% (n = 7,400); S. cerevisiae tim10-1 ts strain growth, BacTiter-Glo, 24 h; inhibition, % at 20 µM;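 active means inhibition of yeast growth at or above a set limit in either of two repeat tests at 20 µM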;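 further: tim10-1 mutant grown at permissive 25 °C to find synthetic lethal compounds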
TIM10 conf – TIM10 yeast growth inhibition, confirmed; shares compounds with TIM10 inh; S. cerevisiae tim10 strain growth, BacTiter-Glo luminescence, 24 h; inhibition, % at 10 µM; actives 63% (n = 4,600); AID 463215;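 active means inhibition of yeast growth at or above a set limit in either of two replicates at 10 µM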; further: this counterscreen used the strain with wild-type TIM10
tim23-1 conf – confirmation of tim23-1 mutant yeast growth inhibitors | shares compounds with tim23-1 inh | S. cerevisiae tim23-1 growth, BacTiter-Glo luminescence, 24 h | inhibition, % at 20 µM | actives 83% (n = 4,400) | AID 463218;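 active means inhibition above about 39% in either of two replicate wells at 20 µM, limit read from the data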;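 further: temperature-sensitive tim23-1 mutant grown at 25 °C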
Hits are given with their value; – = inactive; · = not tested or not shown.

SMILES	TIM10 inh	NLRP3 yeast inh	tim10-1 inh	NALP1 yeast inh	tim23-1 inh	tim10-1 confirm	TIM10 conf	tim23-1 conf
O=C(NCc1cccc(C(F)(F)F)c1)C1CCCN(c2ncccn2)C1 (stereo not given)	–	–	–	–	–	·	·	·
O=C(COC(=O)c1ccc[nH]c1=O)NCC12CC3CC(CC(C3)C1)C2	–	–	–	·	–	·	·	·
Cc1ccccc1-n1ncc2c([N+](=O)[O-])cc([N+](=O)[O-])cc21	68.3	–	48.0	–	77.3	35.2	75.3	–
Cc1ccccc1N1CCN(C(=O)c2cc(C3CC3)nn2-c2ccccc2)CC1	–	–	–	·	–	·	·	·
N/C(=N\OC(=O)c1ccc(F)cc1)c1ccccc1	63	–	68	–	73	64	61	76
Cc1ccc(CNC(=O)c2sc3nc4c(c(C(F)(F)F)c3c2N)CCC4)cc1	–	–	–	–	–	·	·	·
COc1ccc(Cl)cc1C(=O)Nc1ccc(NC(=O)C(C)C)cc1	41	–	53	–	53	45	36	42
O=C(NC(=S)Nc1ccc2c(c1)OCCO2)c1cccc(Br)c1	45	–	45	–	51	–	–	42
COCC(=O)N1CCC(Oc2ccc(C(=O)NC(C)c3csc(C)n3)cc2)CC1 (stereo not given)	–	–	–	–	–	·	·	·
O=C(Nc1cccc2ccccc12)c1ccc([N+](=O)[O-])o1	68.3	–	79.6	–	78.1	75.4	73.7	75.1
Cc1cccc(C(=O)NCC(=O)OCC(=O)c2ccc(Cl)s2)c1	–	–	–	–	–	·	·	·
O=C(ONC1=NCCCCC1)c1cccc([N+](=O)[O-])c1	82	–	61	–	78	38	90	69
CC1CCC(=C(C#N)C(=O)Nc2cccc(Cl)c2)CC1 (stereo not given)	–	–	45	–	60	42	·	51
CCc1cccc(NC(=O)Cn2c(=O)c3cccn3c3ccccc32)c1	–	–	–	–	–	·	·	·
CCN1C(=O)/C(=C\c2ccc3c(c2)OCO3)C(C(=O)OC)=C1C	56	–	47	–	–	45	43	62
COC(=O)c1scc(C)c1-n1ccc(C(=O)C(=O)N(C)C)c1	–	–	–	–	–	·	·	·
Cc1ccc(C)c(NC(=S)NNc2ccc(F)cc2F)c1	–	–	47	–	58	42	·	57
N#C/C(=C\c1ccc(Cl)c([N+](=O)[O-])c1)c1ccccn1	64	–	54	–	60	66	73	69
Cc1c(C)n2c(SCC(=O)NCc3ccc4c(c3)OCO4)nnc2[nH]c1=O	–	–	–	·	–	·	·	·
CCOc1ccc(S(=O)(=O)NCCC(=O)NCC(c2ccc(F)cc2)N2CCOCC2)cc1 (stereo not given)	–	–	–	·	–	·	·	·
O=c1[nH]cnc2c1c(-c1ccccc1)cn2-c1cccc(Cl)c1	–	–	46	–	60	36	·	38
O=C(NC(=S)N1CCN(Cc2ccc3c(c2)OCO3)CC1)c1cccc(Br)c1	56	–	51	–	54	35	–	47
C=CCNC(=O)/C(C#N)=C/c1ccccc1Cl	66	–	51	–	85	63	74	80
O=C(c1ccccc1)c1cccc(NC(=O)c2ccc(Br)o2)c1	75	–	45	–	53	36	–	77
CCOC(=O)n1c(=O)n(Cc2cccc(C)c2)c2ccccc21	–	–	51	–	59	41	·	53
SMILES	TIM10 inh	NLRP3 yeast inh	tim10-1 inh	NALP1 yeast inh	tim23-1 inh	tim10-1 confirm	TIM10 conf	tim23-1 conf
CCOC(=O)c1ccc2c(c1)n(CC)c(/C=C/N(C)c1ccccc1)[n+]2CC	–	–	–	–	–	·	·	·
Cc1ccccc1C(=O)Oc1ccc2ccc(O)cc2c1	–	–	49	–	51	46	·	49
COc1ccc(C/C(N)=N/OC(=O)Cc2ccccc2)cc1OC	–	–	–	–	–	·	·	·
Cc1cc(C=O)c(O)cc1O	–	–	–	–	–	·	·	·
CC12CC3CC(C)(C1)CC(C(=O)N1CCN(C(=O)c4ccco4)CC1)(C3)C2	–	–	–	–	–	·	·	·
O=C(NCc1nnnn1-c1ccc(F)cc1)c1ccc([N+](=O)[O-])o1	–	–	–	·	–	·	·	·
Cc1ccc(C(=O)CC(=O)c2ccccc2)cc1	–	–	–	–	–	·	·	·
CCOC(=O)N1CCN(c2nnc(-c3ccc(C)cc3)c3ccccc23)CC1	–	–	52	–	61	34	·	48
Cc1nc(SCC(=O)Nc2ccccc2Cl)c2c(C)c(C)sc2n1	–	–	–	·	–	·	·	·
COc1ccc(CSc2nc(C)[nH]c2[N+](=O)[O-])cc1[N+](=O)[O-]	–	–	–	·	–	·	·	·
C=CC(=O)NC(C)(C)Cc1ccccc1	–	–	–	–	–	·	·	·
CC(C)(C)n1nnnc1C(c1cccs1)N(Cc1ccccc1)Cc1ccco1 (stereo not given)	–	–	–	–	–	·	·	·
CCN/C=C(\C#N)S(=O)(=O)c1ccc(Br)cc1	–	–	–	–	–	·	·	·
Clc1ccc(N=c2ssnc2Cl)cc1	–	–	54.2	–	63.3	65.6	·	88.3
CC(=O)NC1Sc2ccccc2N=C1c1ccccc1 (stereo not given)	42.0	–	42.8	–	73.1	53.6	56.5	79.0
CSc1ccccc1NC(=O)c1ccccc1C	–	–	–	–	–	·	·	·
COc1ccc([C@H]2CC(=O)C=C(c3cc(C=O)ccc3OC)C2)cc1	–	–	–	·	–	·	·	·
COC(=O)c1cccnc1Oc1ccccc1	–	–	–	–	–	·	·	·
CCCCN1C(=O)C(=Nc2cccc3cnccc23)c2ccccc21	42.1	–	44.7	–	71.1	46.4	34.8	67.3
Cc1cc(C)c(C(=O)CC(=O)c2ccccc2Cl)c(O)c1	–	–	48	–	65	36	·	76
S=c1[nH]nc(COc2cccc3ccccc23)n1Cc1ccccc1	–	–	–	·	–	·	·	·
CC(C)C(=O)NNC(=O)c1c(O)c2ccccc2[nH]c1=O	–	–	–	·	–	·	·	·
Cc1ccc(C(=O)OCn2ncc(Cl)c(Cl)c2=O)cc1	72	–	75	–	79	78	70	71
